According to PubChem BioAssay AID1159580 (chemical genetic matrix, 2015):
Several values for one entry are separate records, joined by “and”; a condition that tells them apart may be missing. Equal entries are not always repeated. Hit rate of the full screen: of about 5,500 compounds, about 2,000 (36%) were called active. Another 18% or so got no clear call; they are omitted. No stated cut-off is given here; in the data, active means normalized growth mostly below about 0.91 (no sharp cut-off); inconclusive means no clear call, values can overlap the other calls; inactive means mostly above about 0.92. This is one part of the list.

Test: chemical genetic growth profiling, strain panel (AID 1159580);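 further: tested at 20 µM; growth read once vehicle control cultures reached saturation at 30 °C; 1 = growth at the plate median or of vehicle wells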
Settings: S. cerevisiae deletion strains, growth OD

Measured: normalized growth

CCn1cc(C(=O)O)c(=O)c2cc(F)c(N3CCNCC3)cc21
inactive: locus YAL013W, strain DEP1, stronger effect = lower value 1 | locus YAL021C, strain ccr4, stronger effect = lower value 0.967 | locus YAL026C, strain drs2, stronger effect = lower value 0.978 | locus YAL030W, strain snc1, stronger effect = lower value 0.988 | locus YBL061C, strain skt5, stronger effect = lower value 0.991 | locus YBR009C, strain hhf1, stronger effect = lower value 0.983 | locus YBR021W, strain FUR4, stronger effect = lower value 0.905 | locus YBR023C, strain chs3, stronger effect = lower value 0.989 | locus YBR171W, strain sec66, stronger effect = lower value 0.988 | locus YBR229C, strain ROT2, stronger effect = lower value 1.01 | locus YBR231C, strain swc5, stronger effect = lower value 0.986 | locus YBR279W, strain paf1, stronger effect = lower value 0.978 | locus YCL011C, strain gbp2, stronger effect = lower value 0.983 | locus YCL016C, strain dcc1, stronger effect = lower value 0.998 | locus YCL029C, strain bik1, stronger effect = lower value 1 | locus YCL061C, strain MRC1, stronger effect = lower value 0.989 | locus YCL069W, strain vba3, stronger effect = lower value 0.966 | locus YCR088W, strain abp1, stronger effect = lower value 0.992 | locus YDL005C, strain med2, stronger effect = lower value 0.973 | locus YDL035C, strain GPR1, stronger effect = lower value 1 | locus YDL040C, strain nat1, stronger effect = lower value 0.99 | locus YDL074C, strain BRE1, stronger effect = lower value 1.02 | locus YDL101C, strain DUN1, stronger effect = lower value 1 | locus YDL134C, strain PPH21, stronger effect = lower value 0.994 | locus YDL185W, strain tfp1, stronger effect = lower value 0.998 | locus YDL192W, strain arf1, stronger effect = lower value 0.995 | locus YDR001C, strain nth1, stronger effect = lower value 0.98 | locus YDR069C, strain doa4, stronger effect = lower value 0.964 | locus YDR101C, strain arx1, stronger effect = lower value 0.972 | locus YDR137W, strain rgp1, stronger effect = lower value 0.97 | locus YDR159W, strain sac3, stronger effect = lower value 0.948 | locus YDR162C, strain NBP2, stronger effect = lower value 0.997 | locus YDR195W, strain ref2 0.962 | locus YDR297W, strain sur2, stronger effect = lower value 0.992 | locus YDR318W, strain mcm21, stronger effect = lower value 0.995 | locus YDR334W, strain swr1, stronger effect = lower value 0.981 | locus YDR335W, strain msn5, stronger effect = lower value 0.928 | locus YDR388W, stronger effect = lower value 1 | locus YDR392W, strain spt3, stronger effect = lower value 0.873 | locus YDR502C, strain sam2, stronger effect = lower value 1.01 | locus YEL003W, strain gim4, stronger effect = lower value 0.984 | locus YEL037C, strain rad23, stronger effect = lower value 0.976 | locus YEL061C, strain CIN8 (second series), stronger effect = lower value 0.97 | locus YEL061C, strain CIN8, stronger effect = lower value 1.01 | locus YER015W, strain faa2, stronger effect = lower value 0.987 | locus YER016W, strain bim1, stronger effect = lower value 0.986 | locus YER110C, stronger effect = lower value 0.996 | locus YER111C, strain swi4, stronger effect = lower value 0.975 | locus YER155C, strain BEM2 (second series), stronger effect = lower value 0.95 | locus YER155C, strain BEM2, stronger effect = lower value 1.01 | locus YER167W, strain BCK2, stronger effect = lower value 1 | locus YFR010W, strain ubp6, stronger effect = lower value 0.972 | locus YGL078C, strain dbp3, stronger effect = lower value 0.998 | locus YGL086W, strain mad1, stronger effect = lower value 0.992 | locus YGL167C, strain pmr1, stronger effect = lower value 0.985 | locus YGL173C, strain kem1, stronger effect = lower value 0.98 | locus YGL227W, strain vid30, stronger effect = lower value 0.979 | locus YGL240W, strain doc1, stronger effect = lower value 0.973 | locus YGL248W, strain PDE1, stronger effect = lower value 1 | locus YGL253W, strain hxk2, stronger effect = lower value 0.995 | locus YGR078C, strain PAC10, stronger effect = lower value 1 | locus YGR135W, strain pre9, stronger effect = lower value 0.988 | locus YGR229C, strain SMI1, stronger effect = lower value 1.02 | locus YGR252W, strain gcn5, stronger effect = lower value 0.912 | locus YHR013C, strain ard1, stronger effect = lower value 0.928 | locus YHR027C, strain rpn1, stronger effect = lower value 0.987 | locus YHR030C, strain SLT2, stronger effect = lower value 0.999 and 0.974 | locus YHR079C, strain IRE1 (second series), stronger effect = lower value 0.995 | locus YHR079C, strain IRE1, stronger effect = lower value 0.974 | locus YHR094C, strain hxt1, stronger effect = lower value 0.998 | locus YHR129C, strain ARP1, stronger effect = lower value 1 | locus YHR142W, strain chs7, stronger effect = lower value 0.971 | locus YHR200W, strain rpn10, stronger effect = lower value 0.998 | locus YIL066C, strain RNR3, stronger effect = lower value 1.01 | locus YIL073C, strain SPO22, stronger effect = lower value 1 | locus YIL125W, strain kgd1, stronger effect = lower value 1 | locus YIR030C, strain dcg1, stronger effect = lower value 0.999 | locus YJL092W, strain hpr5, stronger effect = lower value 0.982 | locus YJL095W, strain BCK1 (second series), stronger effect = lower value 0.993 | locus YJL095W, strain BCK1, stronger effect = lower value 0.991 and 0.996 | locus YJL115W, strain asf1, stronger effect = lower value 0.976 | locus YJL129C, strain trk1, stronger effect = lower value 0.929 | locus YJL134W, strain LCB3, stronger effect = lower value 1 | locus YJL154C, strain vps35, stronger effect = lower value 0.974 | locus YJL164C, strain tpk1, stronger effect = lower value 0.988 | locus YJL166W, strain qcr8, stronger effect = lower value 1 | locus YJL168C, strain set2, stronger effect = lower value 1 | locus YJL187C, strain SWE1 (second series), stronger effect = lower value 1.01 | locus YJL187C, strain SWE1, stronger effect = lower value 0.985
